This is a sample that favours compounds with a hit; in the whole collection about 6.1% have one here.
D3 antag: antagonists of human D3 dopamine receptor. P35462. hit rate 2.5% among 360,000. D3R cells, DiscoveRx beta-arrestin luminescence, antagonist mode; active compounds read low. max response, negative = inhibition, %; in the data active means max response below about -50%
Target sequence (P35462 whole entry, looked up): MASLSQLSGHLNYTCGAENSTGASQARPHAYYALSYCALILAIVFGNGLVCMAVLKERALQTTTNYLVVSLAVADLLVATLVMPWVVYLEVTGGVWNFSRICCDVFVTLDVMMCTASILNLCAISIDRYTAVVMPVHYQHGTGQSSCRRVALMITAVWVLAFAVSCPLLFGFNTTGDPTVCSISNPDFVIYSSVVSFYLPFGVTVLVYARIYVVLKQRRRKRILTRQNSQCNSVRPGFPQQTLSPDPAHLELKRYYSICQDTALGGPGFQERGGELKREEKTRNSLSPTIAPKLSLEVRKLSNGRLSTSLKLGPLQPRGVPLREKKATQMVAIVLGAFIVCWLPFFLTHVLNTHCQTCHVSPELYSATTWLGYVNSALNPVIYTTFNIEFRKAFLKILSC
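Cells expressing the human receptor were seeded at 1500 cells/well, incubated overnight at 37 degrees C in 5% CO2, then exposed to library compounds with dopamine controls for 90 minutes at 37 degrees C before luminescent detection.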
DRD3 agonist: agonists of human D3 dopamine receptor | P35462 | D3R DiscoveRx beta-arrestin cells, luminescence, 90 min | max activation, % | hit rate 0.58% among 410,000 | AID 652048; in the data active means max activation above about 30%
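Cells at 1500/well, incubated overnight, then treated with pinned compounds (dopamine as control) for 90 min at 37 degrees C. DiscoveRx reagent added for 30 - 60 minutes at room temperature; luminescence read.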
D1 PAM: human D1 dopamine receptor positive modulation. P21728. HEK293 TREx D1 cells, calcium flux, dopamine EC20 potentiation. potentiation, % at 10 µM. hit rate 0.036% among 360,000. AID 504651; in the data active means potentiation above about 30%
D1 antag: human D1 dopamine receptor antagonism; P21728; HEK293 TREx D1 cells, calcium flux, dopamine EC80; active compounds read low; activity change, negative = inhibition, % at 10 µM; hit rate 3.2% among 360,000; AID 504652; in the data active means activity change below about -30%
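Using tetracycline-induced force-coupled D1 Hek293 cells and a calcium dye, signals were followed for 180 s after compound, then for 180 s after EC80 dopamine, to detect inhibitors.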
D1 ag: activates the human D1 dopamine receptor; P21728; AID 504660; activation, % at 2 µM; HEK293 T-REx D1 cells, calcium flux, agonist mode; hit rate 1% among 360,000; in the data active means activation above about 30%
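Agonism was scored from calcium flux recorded over 180 s (1 read/s) after pintool compound addition, following a 10-cycle baseline. Cells were inducible force-coupled HEK293 TREx D1, plated overnight at 30 C and loaded with no-wash calcium dye.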
Numbers stand for hits; 0 = inactive; ? = inconclusive; - = no result shown; ! = repeats disagree.

SMILES	D3 antag	DRD3 agonist	D1 PAM	D1 antag	D1 ag
COCCNC(=O)C1CCN(C(=O)c2cc3sccc3n2Cc2ccc(F)cc2)CC1	0	0	0	-49.0	0
C=CCn1nc(-c2ccccc2)cc1C(=O)OCC	0	40	-	-	-
Cc1ccc(S(=O)(=O)c2nnn3c2nc(NCc2cccs2)c2sccc23)cc1C	-	0	0	-59	0
COc1ccc(CN2CCCC(C(=O)N3CCCCC3)C2)cc1OC (stereo unspecified)	0	0	0	0	0
COc1cccc(CNS(=O)(=O)c2c(C(=O)N3CCC(C)CC3)c(C)n(C)c2C)c1	-	0	0	0	0
CC1c2ccccc2CN1NC(=O)c1ccc(Cl)c(S(N)(=O)=O)c1 (stereo unspecified)	-	51	-	-	-
CSc1nc(Oc2cccc(C(F)(F)F)c2)cc(C(F)(F)F)n1	0	0	0	0	0
CCOC(=O)C(Cc1cc(C(C)=O)ccc1OC(C)C)C(=O)OCC	0	0	0	-34	0
CN(C)c1ccc(S(=O)(=O)N2CCCCC2)cc1NC(=O)CN1C(=O)NC(C)(c2ccccc2)C1=O (stereo unspecified)	0	0	0	0	0
NNC(=O)CCC(=O)Nc1ccccc1	0	0	0	-32.8	0
Cc1ccnc(N/C=C(/NC(=O)c2ccccc2)C(=O)N/N=C\c2ccc(F)cc2)n1	0	0	0	-37	0
Cc1ccc(C(=O)OCCOc2cccc(Cl)c2)cc1S(=O)(=O)N1CCOCC1	0	0	0	0	31
Cc1nc2ccc(S(=O)(=O)CCC(=O)Nc3ccc(F)cc3C)cc2s1	-	0	0	0	0
CC(C)CNC(=O)N1CCN(S(=O)(=O)c2ccc3c(ccn3C)c2)CC1	-	0	0	0	0
Cc1ccc(C(=O)NCC(=O)NCC(=O)OCC(=O)c2ccc(F)cc2)cc1	?	0	0	-52	0
CCOc1cccc(CN2CCCC(N3CCN(c4cccc(Cl)c4)CC3)C2)c1O (stereo unspecified)	0	0	0	0	0
COc1cnc(-c2ccccn2)nc1Sc1c(Cl)cccc1Cl	-64.6	0	0	0	0
O=C(CSC(=S)N1CCCCC1)Nc1nc(-c2ccccc2)c(-c2ccccc2)o1	-52	0	0	0	0
CC(=O)Nc1ccc(-c2ccc(NC(C)=O)c(O)c2)cc1O	0	0	0	-32	0
CCCCCCc1cc2cc(C(=O)Nc3ccccc3)c(=O)oc2cc1O	0	51	0	0	0
O=C(Nc1ccc(CN2CCCCC2)cc1)c1ccc(Br)o1	-62.4	0	0	0	0
CSc1nnc(C2CCCN2)n1C (stereo unspecified)	-54	0	0	0	0
O=C1/C(=C/c2ccc(N3CCOCC3)o2)SC(=Nc2ccccc2)N1CCc1c[nH]c2ccccc12	-69	0	0	0	0
O=C(N/N=C/c1cc(Cl)ccc1O)C(=O)Nc1ccccc1OC(F)(F)C(F)F	0	0	0	0	0
Cc1cccc(CS(=O)(=O)CC2Nc3ccc(C(=O)NCc4ccccc4Cl)cc3NC2=O)c1 (stereo unspecified)	-	0	0	0	0
SMILES	D3 antag	DRD3 agonist	D1 PAM	D1 antag	D1 ag
O=S(=O)(c1cccs1)N1CCC(Cc2ccccc2)CC1	0	0	0	-42.4	0
Cc1ccc(C#N)c(SCCN2CCCCC2)n1	0	0	0	0	0
COc1ccc(OC)c(/C=C/C(=O)OCC(=O)Nc2ccc(Cl)c(S(=O)(=O)N(C)C)c2)c1	0	0	0	-35	0
CCOC(=O)c1cccc(NC(=O)C(C)n2nc(C)c3c(C)n(-c4ccccc4)nc3c2=O)c1 (stereo unspecified)	-	0	0	0	0
CCOc1ccc(C2c3c(oc4ccc(C)cc4c3=O)C(=O)N2CCCN(C)C)cc1 (stereo unspecified)	-	0	0	0	0
Cc1cc(C)c(CN2CCC(n3nccc3NC(=O)c3ccccc3Cl)CC2)cc1C	-52	0	0	0	0
CCOc1ccc(CNc2ccc(N3CCCC3)cc2)cc1	0	0	0	0	0
COc1cccc(-n2c(SC)nnc2-c2cnccn2)c1	0	0	0	-45	0
O=S(=O)(c1ccc(-n2cnnn2)cc1)N1CCN(c2cccc(C(F)(F)F)c2)CC1	-	0	0	0	0
Cc1ccccc1NC(=O)NCCCN1CCN(c2ccccc2F)CC1	-	-	0	-82.0	0
O=C(c1cccs1)N1CCC(Cc2ccccc2)CC1	?	0	0	0	0
CN(C)C(=O)Nc1ccccc1CC[N+](=O)[O-]	0	0	0	0	0

Screens (PubChem)
